Most compounds without a hit are left out; they make up all but 1.6% or so of the library.
VLA-4 inh: inhibition in a human VLA-4 binding assay; VLA-4 expressing cells, ligand binding flow cytometry; inhibition, % (about 7 µM as worked out from the volumes in the protocol); AID 2557; actives 0.2% (n = 330,000); in the data active means inhibition above about 50%
GRK2 aptamer HTS: human GRK2 inhibition via aptamer displacement; actives 0.59% (n = 330,000); bead flow cytometry, FAM-aptamer displacement from GRK2; inhibition of aptamer binding, % at 10 µM; AID 488847;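 active means inhibition of aptamer binding above 40%, roughly 3 SD of noise, on plates passing a quality check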;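 further: median bead fluorescence of bound FAM aptamer so fluorescent compounds give negative values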
JMJD2C inh: inhibitors of human GASC-1 (JMJD2C) demethylase; Q9H3R0; GST-JMJD2C(1-420) H3K9me3 demethylation, DELFIA europium; inhibition, % at 2.35 µM; actives 0.069% (n = 330,000);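 active means more than half of a compound's replicate wells show inhibition beyond 50%, single wells judged on their own value; inconclusive means some, but no more than half, of replicates pass 50% inhibition; inactive means no replicate passes 50% inhibition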;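 further: signal counts dimethyl H3K9 product captured on neutravidin plate; 0% = median of DMSO wells and 100% = 0.3 times that DMSO median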
DSG3 Ab inh: blocks pemphigus antibody binding to human desmoglein-3. P32926. DSG3-coupled beads, scFv-anti-DSG3-GFP binding, flow cytometry; hits give low values. binding (percent of control), % at 10 µM. actives 0.48% (n = 310,000);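 active means binding more than 3 SD below its plate's average and above zero; inconclusive means below that plate limit but binding exactly zero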;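 further: hits lower antibody fragment binding to DSG3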
Target sequence (P32926 whole entry, looked up, the tested form may be a part): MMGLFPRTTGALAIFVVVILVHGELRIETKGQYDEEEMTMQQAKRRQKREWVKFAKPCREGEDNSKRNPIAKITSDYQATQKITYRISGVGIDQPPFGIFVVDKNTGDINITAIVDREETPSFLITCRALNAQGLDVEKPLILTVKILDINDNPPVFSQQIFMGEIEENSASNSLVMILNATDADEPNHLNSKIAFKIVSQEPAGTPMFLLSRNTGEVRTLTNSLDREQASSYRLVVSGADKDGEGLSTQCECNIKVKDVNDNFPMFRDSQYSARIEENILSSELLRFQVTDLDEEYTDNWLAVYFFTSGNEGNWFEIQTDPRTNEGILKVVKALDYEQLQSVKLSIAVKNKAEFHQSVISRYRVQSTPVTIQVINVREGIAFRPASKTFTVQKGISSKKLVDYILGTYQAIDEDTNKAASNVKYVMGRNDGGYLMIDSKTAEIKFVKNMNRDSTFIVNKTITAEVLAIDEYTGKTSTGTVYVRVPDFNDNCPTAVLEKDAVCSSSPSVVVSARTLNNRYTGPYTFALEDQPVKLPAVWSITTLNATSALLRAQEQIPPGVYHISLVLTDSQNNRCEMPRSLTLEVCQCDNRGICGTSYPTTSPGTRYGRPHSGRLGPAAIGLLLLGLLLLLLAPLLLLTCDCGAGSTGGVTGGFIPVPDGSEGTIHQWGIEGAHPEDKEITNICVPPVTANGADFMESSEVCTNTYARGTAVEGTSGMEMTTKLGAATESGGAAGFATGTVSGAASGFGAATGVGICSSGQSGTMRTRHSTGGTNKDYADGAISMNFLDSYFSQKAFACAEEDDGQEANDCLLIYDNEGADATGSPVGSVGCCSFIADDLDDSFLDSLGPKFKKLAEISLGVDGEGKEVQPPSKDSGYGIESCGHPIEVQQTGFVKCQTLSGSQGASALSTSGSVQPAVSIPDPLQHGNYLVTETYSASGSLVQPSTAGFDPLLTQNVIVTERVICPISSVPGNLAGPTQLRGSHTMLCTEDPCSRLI
PREPL inh: inhibits the human prolyl oligopeptidase-like enzyme; Q4J6C6; inhibition, % at 5.96 µM; AID 2751; recombinant PREPL, fluorescence polarization activity-based probe; actives 0.68% (n = 320,000); in the data active means inhibition above about 43%;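 further: 0% = enzyme with DMSO and 100% = wells lacking enzyme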
Numbers without * were called inactive; ? = inconclusive; / = no result shown.

SMILES | VLA-4 inh | GRK2 aptamer HTS | JMJD2C inh | DSG3 Ab inh | PREPL inh
Clc1cccc(/C=N/Nc2nc(Cl)nc3ccccc23)c1 | -5.1 | 0.0 | 2.8 | / | 46.4*
NC(=O)C1CCN(C(=O)c2cnn(-c3ccccc3)c2NC(=O)c2cccc(F)c2)CC1 | 19.7 | 4.0 | 75.3* | / | 4.7
COc1cccc(/C=N/n2c(N)c(S(=O)(=O)c3cccs3)c3nc4ccccc4nc32)c1OC | 3.7 | 2.0 | -4.0 | 87.4 | -6.1
CC1CC2=C(NC(=S)NC2c2ccccc2F)/C(=C/c2ccccc2F)C1 (stereo not drawn) | 12.4 | 2.0 | -2.8 | 17.0* | 1.4
COc1ccc(C(=O)/C=C2\Sc3ccccc3N2C)cc1 | -43.6 | 0.0 | 14.5 | 105.9 | 35.6
COc1ccc(N2CCN(C(=O)c3sc4nc(-c5ccc(F)cc5)cn4c3C)CC2)cc1 | -2.5 | 0.0 | -0.1 | 27.4* | 14.6
Cc1nn(C)c(C(=O)Nc2ccc(S(=O)(=O)NC34CC5CC(CC(C5)C3)C4)cc2)c1Br | 38.2 | 1.0 | 9.0 | 17.3* | -6.2
Cc1ccc(C(=O)NCc2ccco2)cc1 | 3.2 | 2.0 | 12.8 | 98.6 | /
COc1ccc(C2=NOC(C(=O)Nc3cccc(O)c3)C2)cc1 (stereo not drawn) | 8.3 | 3.0 | -2.7 | 82.1* | 3.2
CC(=O)N1CC[n+]2c(-c3ccc(Cl)cc3Cl)csc21 | 4.9 | 52.0* | -4.7 | 95.4 | 17.2
Oc1ccccc1N=Nc1nc(-c2ccccc2)c(-c2ccccc2)[nH]1 | 90.3* | 0.0 | -2.6 | 94.3 | 15.4
CN1CCN(CC(=O)NN(Cc2ccccc2)c2ccccc2)CC1 | 1.9 | 2.0 | 5.8 | 76.6* | -0.6
Cc1ccc2c(c1)C(=O)N(CCCCO)C2=O | 10.4 | 3.0 | 4.5 | 69.4* | -6.2
Cc1cc(C)c(C)c(S(=O)(=O)N2CCN(CC(=O)Nc3ccc([N+](=O)[O-])cc3)CC2)c1C | -4.4 | 0.0 | -1.8 | 60.5* | 1.6
C#CCOCCOCCOCCNc1nc(N2CCOCC2)nc(N2CCN(C(=O)[C@H](CCCN=C(N)N)n3cc(C(N)[C@@H](C)CC)nn3)CC2)n1 (stereo partly drawn) | 6.8 | 0.0 | 40.7 | 105.2 | 13.4
COc1ccc(C(=O)NC(=S)NCc2cccnc2)cc1Br | -4.2 | 0.0 | 24.3 | 85.2 | -17.8
O=C(COc1ccccc1[N+](=O)[O-])N/N=C/c1ccc(OC(=O)c2ccco2)cc1 | -6.4 | 2.0 | -4.1 | 103.5 | 62.1*
Cc1cc2cc(CNC(=O)NC3CCCCC3)ccc2[nH]1 | 9.2 | 16.0 | 6.1 | 73.7* | 14.9
CC1CCCCC1NC(=O)COC(=O)c1c2c(nc3ccccc13)/C(=C/c1ccco1)CC2 (stereo not drawn) | -103.5 | 6.0 | 2.2 | 77.5* | 1.2
COc1ccccc1CNS(=O)(=O)CCNC1CC1 | / | / | / | 103.3 | /
CCOc1cc(/C=C2/C(=O)N(c3ccccc3)N=C2C)ccc1OC(=O)c1ccco1 | 0.0 | 2.0 | 9.0 | / | 45.5*
Cc1[nH]c(=O)c(Cc2ccccc2)c(O)c1C#N | 12.2 | / | 8.3 | / | -0.9
N#C/C(=C\c1ccc(-c2ccccc2[N+](=O)[O-])o1)C(=O)Nc1nc(-c2cccs2)cs1 | 5.2 | 56.0* | 0.4 | 87.1 | 19.4
CCN1CCN(c2cc(C)c3cc(NC(=O)CCC(=O)N4CCN(c5ccccc5OC)CC4)ccc3n2)CC1 | -9.2 | 0.0 | 6.3 | / | 6.1
O=S(=O)(Nc1ncccn1)c1ccc(NC(=S)N2CCN(Cc3ccc(F)cc3Cl)CC2)cc1 | 4.4 | 0.0 | 6.5 | 103.7 | -0.9
SMILES | VLA-4 inh | GRK2 aptamer HTS | JMJD2C inh | DSG3 Ab inh | PREPL inh
CCCCOc1ccc(C(=O)NCC(=O)NCCOc2ccccc2OC)cc1 | 6.9 | 1.0 | 13.1 | 98.9 | 0.4
c1ccc2sc(NC3=NCN(CCN4CCOCC4)CN3)nc2c1 | -1.9 | 3.0 | -7.1 | 77.5* | 10.4
CC(C)OC(=O)CCC1(C(=O)O)CCC(=O)NC1 (stereo not drawn) | 6.3 | 0.0 | -5.9 | 101.8 | -7.5
Nc1nonc1-n1nnc(C(=O)N/N=C/c2ccc(OCc3ccccc3F)cc2)c1CN1CCCCC1 | -0.6 | 0.0 | -3.6 | -3.4* | 7.8
O=c1[nH]c(=S)[nH]c2nc(-c3cccs3)cc(C(F)(F)F)c12 | -7.5 | 19.0 | 3.6 | 71.3* | 2.0
COc1cc(C)ccc1OCCOCCOc1cc(C)c(C)cc1Br | -4.9 | 0.0 | -9.0 | 98.2 | 0.8
Cc1cccc(C(=O)Nc2ccc(S(=O)(=O)Nc3nc(C)cc(C)n3)cc2)c1 | -2.6 | 1.0 | 17.2 | 14.4* | 10.9
CC1CN(C(=S)NC(=O)c2ccc(Cl)cc2)CC(C)O1 (stereo not drawn) | 0.0 | 2.0 | 3.5 | / | 4.1
Cc1cc(C)n(-c2nc3ccccc3nc2N2CCN(S(=O)(=O)c3ccc4ccccc4c3)CC2)n1 | 10.1 | 10.0 | -11.9 | 88.8* | 11.7
C=CC[n+]1ccc(/C=C2\C=Cc3cc(C)ccc3N2CC)c2ccccc21 | / | / | / | 96.5 | /
Cc1cc(NC(=O)CCCN2C(=O)/C(=C/c3cccs3)SC2=S)no1 | 16.6 | 2.0 | 2.5 | 15.9* | -1.5
Cc1ccc(C2=NCCn3c2c2ccc(C(F)(F)F)cc2[n+]3[O-])cc1 | -2.0 | 1.0 | -4.1 | 98.3 | 1.4
CCCCCCCCCCCCC/C=C/[C@@H](O)[C@@H](N)CO | 44.8 | 0.0 | 0.7 | 112.8 | -8.1
O=C(CSc1nc2nn(-c3ccccc3)c(=O)c-2c2n1CCCCC2)Nc1ccc(F)c(F)c1 | -0.9 | 1.0 | -5.2 | -12.1* | 37.0
CC1(C)C(=O)OC(C(=O)c2ccc(Cl)cc2)C(C)(C)C1=O (stereo not drawn) | 9.7 | 100.0* | -5.2 | 98.8 | 16.2
COCc1[nH][nH]c(=O)c1C=NCC(=O)OC | 11.4 | 0.0 | -4.8 | 86.5 | 9.5
O=c1cc(NC2CCCCC2)c2ccccc2o1 | 4.6 | 0.0 | -12.1 | 98.3 | -4.2
COc1ccc(N/N=C/c2c(C(=O)O)ccc3ccccc23)cc1 | 2.8 | 0.0 | 5.3 | 98.6 | 13.8
O=C(COC(=O)CNC(=O)c1ccco1)Nc1ccc(Cl)cn1 | 9.0 | 0.0 | 23.3 | 86.8 | -4.2
Cc1cc(O)c(C=O)c2c1C(=O)Oc1c(CO)c(O)c3c(c1O2)C(O)OC3=O (stereo not drawn) | 4.5 | 72.0* | / | / | 44.8*
Cc1cc2c(N=NC(=O)C3CC3c3ccccc3)c(O)[nH]c2cc1Br (stereo not drawn) | -18.0 | 0.0 | 8.7 | 119.1 | 11.5
Cc1c(-c2ccn[nH]2)cc(NC(=O)c2ccc(Cl)cc2)c(=O)n1N | 0.0 | 0.0 | -12.3 | 100.0 | 6.5
CC(C)CN(CC(C)C)c1nn[nH]n1 | / | / | / | 85.6* | /
COc1ccc2[nH]c(C(=O)N(C)c3ccc(F)cc3F)cc2c1 | 1.1 | 1.0 | 12.3 | 117.9 | 4.9
COc1ccc(C(=O)Nc2ccc3[nH]ccc3c2)cc1OC | -6.4 | 1.0 | 4.0 | 84.7* | 3.3
CCN(CC)c1ccc(/C=N/OCC(=O)Nc2cccc(C)c2)cc1 | -35.6 | 0.0 | -5.3 | 161.0 | 17.6
O=C(CSc1nnc(SCc2ccc(Cl)cc2)s1)N/N=C/c1ccccc1C(=O)O | 1.2 | 1.0 | -4.4 | 99.2 | -20.3

Source: PubChem
